697 NFkB inh: inhibitors of the PMA/ionomycin-induced NF-kB reporter in 697 B cells | 697 B-cell NF-kB luciferase reporter, 16 h | inhibition, % at 4 µM | 330,000 compounds, 0.33% hits; in the data active = inhibition above about 35%
Jurkat NFkB inh: lowers PMA/ionomycin-induced NF-kB signal in Jurkat cells; PMA/ionomycin-induced NF-kB luciferase reporter, luminescence; inhibition, % at 4 µM; 330,000 compounds, 0.53% hits; AID 435003; in the data active = inhibition above about 50%
Gli-Sufu block: antagonists of Gli-Sufu signaling | 340,000 compounds, 0.74% hits | AID 588413 | Sufu-KO-LIGHT fibroblasts, Gli luciferase reporter luminescence | inhibition, % at 5 µM;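 active = inhibition above about 55%, limit read from the data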;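 also: 0% = DMSO-treated cells and 100% = wells with medium but no cells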
Mdm2-MdmX inh: human Mdm2/MdmX binding inhibition. SaOS-2 split-luciferase Mdm2/MdmX complementation, luminescence. AID 485346. inhibition, % at 8 µM. 330,000 compounds, 3% hits;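 active = inhibition of at least 50% at 8 µM in the primary screen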
Target sequence (O15151 whole entry, looked up): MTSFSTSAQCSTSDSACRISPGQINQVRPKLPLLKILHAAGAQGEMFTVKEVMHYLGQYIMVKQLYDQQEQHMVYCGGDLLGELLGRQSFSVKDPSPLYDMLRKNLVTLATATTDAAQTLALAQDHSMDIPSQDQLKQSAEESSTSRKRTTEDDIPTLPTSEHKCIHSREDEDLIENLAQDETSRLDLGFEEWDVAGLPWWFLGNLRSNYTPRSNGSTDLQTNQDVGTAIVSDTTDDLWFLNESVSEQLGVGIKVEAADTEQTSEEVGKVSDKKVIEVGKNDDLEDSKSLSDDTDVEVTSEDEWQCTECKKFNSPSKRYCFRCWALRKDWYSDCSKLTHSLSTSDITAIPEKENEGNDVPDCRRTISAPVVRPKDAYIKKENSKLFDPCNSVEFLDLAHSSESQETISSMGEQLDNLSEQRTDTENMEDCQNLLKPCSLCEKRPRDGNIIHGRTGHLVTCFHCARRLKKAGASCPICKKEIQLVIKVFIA
Target sequence (Q00987 whole entry, looked up): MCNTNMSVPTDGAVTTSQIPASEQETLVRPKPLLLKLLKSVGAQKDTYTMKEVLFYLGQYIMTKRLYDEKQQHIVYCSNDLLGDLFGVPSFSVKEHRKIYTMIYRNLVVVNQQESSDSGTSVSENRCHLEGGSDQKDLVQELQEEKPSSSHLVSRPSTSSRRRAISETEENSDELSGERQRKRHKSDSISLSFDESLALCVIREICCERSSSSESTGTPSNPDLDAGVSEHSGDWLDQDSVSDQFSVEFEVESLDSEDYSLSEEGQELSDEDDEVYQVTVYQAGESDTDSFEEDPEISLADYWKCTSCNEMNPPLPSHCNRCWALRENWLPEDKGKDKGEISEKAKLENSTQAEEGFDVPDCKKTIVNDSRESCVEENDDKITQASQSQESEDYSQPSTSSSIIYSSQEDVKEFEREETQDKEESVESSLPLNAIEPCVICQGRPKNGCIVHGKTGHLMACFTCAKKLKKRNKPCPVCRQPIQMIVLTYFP
Beta cell apopt: blocks beta cell apoptosis; 300,000 compounds, 0.8% hits; INS-1E cytokine-induced death, ATP luminescence, 48 h; percent of positive-control rescue, neutral wells zero; AID 435005; protection from apoptosis, % (no concentration beside the values);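 active = Every replicate reaches about 75%, or at least half do and their mean reaches it too, limit read from the data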;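 also: 0% = cytokine-treated negative control wells and 100% = positive control rescue; higher means more ATP so stronger rescue from cytokine killing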
CSC inhib: cancer stem cell inhibition. cancer stem cell-like cells viability, luminescence. inhibition, % at 7.5 µM. AID 2717. 300,000 compounds, 1.1% hits; in the data active = inhibition above about 75%; tested in HMLE shEcad cells
Mdm2 MdmX conf: human Mdm2/MdmX binding inhibition, confirmed; shares compounds with Mdm2-MdmX inh; luminescent assay; inhibition, % at 8 µM; 10,000 compounds, 55% hits; AID 489028; in the data active = inhibition above about 40%
FLuc counter: full-length luciferase inhibition in Mdm2/MdmX counter-screen; shares compounds with Mdm2-MdmX inh; SaOS-2 full-length luciferase counterscreen, luminescence; inhibition, % at 8 µM; 6,200 compounds, 77% hits;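 active = mean inhibition at 8 µM reaching about 37%, which flags the compound as non-specific, limit read from the data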;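 also: p53-null SaOS-2 cells with luciferase driven by a doxycycline-inducible promoter; compound on cells about two nights before reading with doxycycline added after day one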
Active calls of the source: *. In the library only some 4.5% were active in any assay of this set; here they are far more common.

`Cc1ccc(NS(=O)(=O)c2ccc(NC(=O)CSc3ccc(Cl)cc3)cc2)c(C)c1` gave 697 NFkB inh 5, Jurkat NFkB inh -2, Gli-Sufu block 3, Mdm2-MdmX inh 33, Beta cell apopt -5 and CSC inhib 13.
`CCN(CC)S(=O)(=O)c1ccc(C(=O)Nc2cc3oc4ccccc4c3cc2OC)cc1` gave 697 NFkB inh -29, Jurkat NFkB inh -29, Gli-Sufu block 39, Mdm2-MdmX inh -5, Beta cell apopt 6 and CSC inhib 21.
`CCOC(=O)c1ccc(Nc2ncnc3c2cnn3C)cc1` gave 697 NFkB inh -16, Jurkat NFkB inh -34, Gli-Sufu block -13, Mdm2-MdmX inh 8, Beta cell apopt 5 and CSC inhib -1.
c1ccc(-c2cc(-c3nnc4n3N=C(c3ccc5ccccc5c3)CS4)[nH]n2)cc1 was read as 697 NFkB inh -20, Jurkat NFkB inh -5, Gli-Sufu block 1, Mdm2-MdmX inh 57*, Beta cell apopt 11, CSC inhib 92*, Mdm2 MdmX conf 78* and FLuc counter 76*.
O=C(CSc1nc2ccccc2o1)NC1CCS(=O)(=O)C1 (stereo not drawn) was read as 697 NFkB inh 10, Jurkat NFkB inh 5, Gli-Sufu block -2, Mdm2-MdmX inh -12, Beta cell apopt -6 and CSC inhib -1.
`COC(=O)[C@H](CC(C)C)NCc1cccc(CN[C@@H](CC(C)C)C(=O)OC)c1` gave 697 NFkB inh -12, Jurkat NFkB inh 7, Gli-Sufu block 13, Mdm2-MdmX inh 13, Beta cell apopt -9 and CSC inhib 44.
CC(C)(C)c1nnc(NS(=O)(=O)c2cc(Cl)ccc2Cl)s1 was read as 697 NFkB inh -1, Jurkat NFkB inh 5, Gli-Sufu block 40, Mdm2-MdmX inh 6 and CSC inhib 11.
C[C@H]1COC(=O)[C@@H](NC(=O)OCC2c3ccccc3-c3ccccc32)C/C=C\C[C@H](CC(=O)NCCO)C(=O)N1 was read as 697 NFkB inh -1, Jurkat NFkB inh -5, Gli-Sufu block 48, Mdm2-MdmX inh 2 and Beta cell apopt 10.
O=C(Cn1c2ccccc2c(=O)c2ccccc21)N/N=C/c1cc([N+](=O)[O-])ccc1N1CCCCCC1 was read as 697 NFkB inh -2, Jurkat NFkB inh -11, Gli-Sufu block 19, Mdm2-MdmX inh 97*, Beta cell apopt 16, CSC inhib -3 and Mdm2 MdmX conf 13.
`CCc1cccc2c(C(=O)CN3C(=O)N(C)C4(CCCCC4)C3=O)c[nH]c12` gave 697 NFkB inh -28, Jurkat NFkB inh 22, Gli-Sufu block 2, Mdm2-MdmX inh 52*, Beta cell apopt 0 and Mdm2 MdmX conf 24.
For C/C(=N\NC(=O)c1ccc(NS(=O)(=O)c2cccs2)cc1)c1ccc(O)cc1O the results were 697 NFkB inh 4, Jurkat NFkB inh -19, Gli-Sufu block 7, Mdm2-MdmX inh 28, Beta cell apopt 8 and CSC inhib 62.
For COc1ccccc1NC(=O)c1sc2ncn(CC(=O)Nc3ccccc3)c(=O)c2c1C the results were 697 NFkB inh 5, Jurkat NFkB inh 27, Gli-Sufu block 43, Mdm2-MdmX inh 55*, Beta cell apopt -1 and Mdm2 MdmX conf 5.
Screening CCN1CCN(c2cc(C)c3cc(NC(=S)N4CCN(c5ccccc5F)CC4)ccc3n2)CC1 returned 697 NFkB inh 2, Jurkat NFkB inh -10, Gli-Sufu block -1, Mdm2-MdmX inh 80*, Beta cell apopt -1, CSC inhib 57, Mdm2 MdmX conf 45* and FLuc counter 60*.

Screens deposited in PubChem by several laboratories.
